Among the test systems are SR leukemia; RPMI-8226 leukemia; OVCAR-8 ovarian; OVCAR-5 ovarian; OVCAR-4 ovarian; SK-OV-3 ovarian; OVCAR-3 ovarian; NCI/ADR-RES ovarian; T-47D breast; BT-549 breast; MDA-MB-435 melanoma; MCF7 breast; HCT-116 colon; HCC-2998 colon; KM12 colon; IGROV1 ovarian; HS 578T breast; SW-620 colon; MDA-MB-468 breast.
Holding throughout (assay): NCI-60 one-dose screen, 48 h (100 = growth as untreated, 0 = no growth, -100 = all killed)
Holding throughout (conditions): 10 µM unless noted

For nine molecules, growth results are on record in PubChem BioAssay (NCI).

The panel holds about 83,000 compounds, 20% with a hit somewhere; the sample as a whole holds those more often.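 Interpretation: 100, growth as untreated; towards 0, rising growth inhibition; 0, no net growth; 0 to -100, cell death. Compounds scoring below 10 were considered active.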 Values without a mark were called inactive. The source made the active and inactive calls.

On to `COc1ccc(/C=C2\C(=O)Nc3ccc(Cl)cc32)cc1OCc1ccccn1`, for which the growth in the test with SR leukemia was 31.4%; with RPMI-8226 leukemia it was 39.5%; in the test on OVCAR-8 ovarian, 31.6%; with OVCAR-5 ovarian, 50%; in the test on OVCAR-4 ovarian, 8.08% (active); in the test with SK-OV-3 ovarian, 63.3%. Further, the growth in the test with OVCAR-3 ovarian is 51.6%; with NCI/ADR-RES ovarian, 27.3%; in the test on T-47D breast it was 51.9%; with BT-549 breast it was 46.1%; in the test on MDA-MB-435 melanoma it was 75.1%; in the test on MCF7 breast it was 34.7%. Further, the growth was 21.1% in the test on HCT-116 colon, 79.6% in the test on HCC-2998 colon and 75.2% in the test on KM12 colon.
Take `O=C(COc1ccc(NC(=O)Nc2ccc(Cl)c(Cl)c2)cc1)N=Nc1c(O)[nH]c2ccccc12`: the growth with SR leukemia was 2.4% (active); in the test on RPMI-8226 leukemia it was 2.89% (active); in the test on OVCAR-8 ovarian, -43.2% (active); in the test with OVCAR-4 ovarian it was -5.31% (active); in the test on SK-OV-3 ovarian it was -49.9% (active); in the test with IGROV1 ovarian, -49% (active). Further, the growth with OVCAR-3 ovarian is -78.1% (active); in the test on HS 578T breast it was -9.24% (active); in the test on NCI/ADR-RES ovarian, 80.8%; with T-47D breast, 11.6%; with BT-549 breast it was -38.4% (active); in the test on SW-620 colon, -62% (active). Moreover, the growth in the test on MCF7 breast was -6.27% (active); in the test on HCT-116 colon, -1.24% (active); in the test with HCC-2998 colon, -49.3% (active); in the test on KM12 colon, -38.3% (active).
`CC(C)c1ccc2c(N)c(C(=O)Nc3ccc(C(F)(F)F)cn3)sc2n1`: the growth with SR leukemia is 41.9%; in the test with RPMI-8226 leukemia, 37.9%; in the test on OVCAR-8 ovarian, 63.8%; with OVCAR-5 ovarian, 89.9%; with OVCAR-4 ovarian, 32.4%; in the test on SK-OV-3 ovarian, 83.9%. In addition, the growth in the test on OVCAR-3 ovarian was 83%; in the test with NCI/ADR-RES ovarian, 25%; in the test with T-47D breast, 23.2%; in the test with BT-549 breast, 42.1%; with MDA-MB-435 melanoma, 54.8%; with MCF7 breast it was 36.9%. Moreover, the growth in the test with HCT-116 colon was 47.3%; with HCC-2998 colon it was 96.1%; in the test on KM12 colon it was 57%; in the test on MDA-MB-468 breast, 14.8%.
Consider `Cc1cc2c(cc1Cl)C(=O)/C(=C/c1ccc(F)cc1)O2`, for which the growth with SR leukemia was 89.1%; in the test on RPMI-8226 leukemia it was 97.2%; with OVCAR-8 ovarian, 97.5%; in the test with OVCAR-4 ovarian it was 90.9%; in the test on SK-OV-3 ovarian, 100%; with IGROV1 ovarian, 20.9%. Further, the growth is 124% in the test with OVCAR-3 ovarian; 97.1% with HS 578T breast; 93.3% with NCI/ADR-RES ovarian; 69.1% with T-47D breast; 85% with BT-549 breast; 106% in the test with MDA-MB-435 melanoma. The growth in the test on SW-620 colon was 111%; in the test with MCF7 breast, 37.9%; in the test on HCT-116 colon it was 73.5%; with HCC-2998 colon, 117%; with KM12 colon, 92.7%; with MDA-MB-468 breast it was 91.1%.
Take `Cn1cc(-c2cc(N)n3nc(-c4cn(C)c5ncccc45)cc3n2)c2cccnc21`: the growth was 51.1% with SR leukemia; 54.3% in the test with RPMI-8226 leukemia; 61.3% with OVCAR-8 ovarian; 71.4% with OVCAR-4 ovarian; 99.8% with SK-OV-3 ovarian; 98% with IGROV1 ovarian. Besides, the growth in the test on OVCAR-3 ovarian is 96.7%; with HS 578T breast, 89.2%; in the test on NCI/ADR-RES ovarian, 68.6%; with T-47D breast, 89%; in the test with BT-549 breast, 62.5%; in the test on MDA-MB-435 melanoma, 92.9%. Moreover, the growth was 71.7% in the test on SW-620 colon; 62.7% with HCT-116 colon; -55.5% (active) with HCC-2998 colon; 87.8% in the test with KM12 colon; 45% in the test on MDA-MB-468 breast.
Regarding `COC(=O)/C=C/c1cccc2c1C(=O)NC(C)(c1cc3cc4ccccc4cc3oc1=O)N2` (stereo unspecified), the growth with SR leukemia was 28%; with RPMI-8226 leukemia, 40.2%; in the test with OVCAR-8 ovarian it was 54.3%; in the test on OVCAR-4 ovarian, 5.78% (active); with SK-OV-3 ovarian it was 95.6%; in the test with IGROV1 ovarian, 65.2%. Further, the growth in the test on OVCAR-3 ovarian was 32%; in the test with HS 578T breast it was 29.5%; in the test with NCI/ADR-RES ovarian it was 35.2%; in the test with T-47D breast it was 71.8%; in the test with BT-549 breast, 45.2%; in the test on MDA-MB-435 melanoma, 76.1%. For the same molecule, the growth was 54.3% in the test on SW-620 colon; 47.2% with MCF7 breast; 44.5% in the test with HCT-116 colon; 68.5% in the test with HCC-2998 colon; 53.7% with KM12 colon; 41% in the test on MDA-MB-468 breast.
For the molecule `Nc1nc(-c2ccccc2)c(N=Nc2ccc([N+](=O)[O-])cc2Cl)s1`, the growth with SR leukemia was 136%; in the test on RPMI-8226 leukemia, 53%; in the test with OVCAR-8 ovarian, 78.5%; in the test with OVCAR-4 ovarian, 80.4%; in the test with SK-OV-3 ovarian, 82%; in the test with IGROV1 ovarian, 86.3%. The growth with OVCAR-3 ovarian was 74.8%; with HS 578T breast it was 85%; in the test on NCI/ADR-RES ovarian it was 89.6%; with T-47D breast, 40.7%; in the test with BT-549 breast, 82.9%; in the test with MDA-MB-435 melanoma, 87.1%. Besides, the growth with SW-620 colon was 90.3%; in the test on MCF7 breast, 68.1%; in the test with HCT-116 colon, 70.1%; in the test on HCC-2998 colon it was 99.9%; in the test with KM12 colon it was 90.4%; in the test with MDA-MB-468 breast, 55.8%.
For `CSc1ccc(NC(=O)c2ccc3nn(/C(C#N)=C/c4ccccn4)nc3c2)cc1`, the growth in the test with SR leukemia is -6.88% (active); in the test with RPMI-8226 leukemia, -35.4% (active); in the test with OVCAR-8 ovarian, -44.2% (active); with OVCAR-5 ovarian, -87.6% (active); with OVCAR-4 ovarian, -57.2% (active); in the test on SK-OV-3 ovarian, -2.79% (active). The growth was -85% (active) with OVCAR-3 ovarian; -35.7% (active) in the test on NCI/ADR-RES ovarian; -39.9% (active) with T-47D breast; -97.9% (active) in the test on BT-549 breast; -70.8% (active) in the test on MDA-MB-435 melanoma; -78.6% (active) with MCF7 breast. Besides, the growth was -73.9% (active) in the test on HCT-116 colon, -100% (active) with HCC-2998 colon, -68% (active) in the test with KM12 colon and -94% (active) in the test on MDA-MB-468 breast.
As for `C=C1CC[C@@H]2[C@]3(C)COC(c4cn[nH]c4-c4ccc(F)cc4)O[C@@H]3CC[C@@]2(C)[C@@H]1C/C=C1/C(=O)OCC1O` (stereo partly specified), the growth is 9.73% (active) in the test with SR leukemia; 0.899% (active) in the test with RPMI-8226 leukemia; 1.2% (active) in the test on OVCAR-8 ovarian; -42.2% (active) in the test with OVCAR-5 ovarian; 32.9% with OVCAR-4 ovarian; 46.6% in the test on SK-OV-3 ovarian. Further, the growth in the test on OVCAR-3 ovarian was -68.6% (active); in the test with HS 578T breast it was 44.8%; in the test on NCI/ADR-RES ovarian, -45.6% (active); with T-47D breast, 11.6%; in the test with BT-549 breast, -93.4% (active); in the test on MDA-MB-435 melanoma, -62.2% (active). Besides, the growth is -60.7% (active) with SW-620 colon; -88.9% (active) in the test on HCT-116 colon; -95.3% (active) in the test with HCC-2998 colon; -44.3% (active) with KM12 colon; -82.4% (active) in the test with MDA-MB-468 breast.
